The source of these data is paper PMC7862700, “An all-to-all approach to the identification of sequence-specific readers for epigenetic DNA modifications on cytosine”.

Test in all cases: DAPPL (digital affinity profiling via proximity ligation, sequencing); 10 mM Tris-HCl pH 7.5, 50 mM NaCl, 1 mM DTT, 4% glycerol, room temperature, 30 min; GST-TFs on glutathione beads, 16-mer random dsDNA library, 0.1% formaldehyde crosslink after washing; high values mean tight binding
One assay addresses T1, FEV (Homo sapiens, UniProt Q99581 1-238).
T1 sequence: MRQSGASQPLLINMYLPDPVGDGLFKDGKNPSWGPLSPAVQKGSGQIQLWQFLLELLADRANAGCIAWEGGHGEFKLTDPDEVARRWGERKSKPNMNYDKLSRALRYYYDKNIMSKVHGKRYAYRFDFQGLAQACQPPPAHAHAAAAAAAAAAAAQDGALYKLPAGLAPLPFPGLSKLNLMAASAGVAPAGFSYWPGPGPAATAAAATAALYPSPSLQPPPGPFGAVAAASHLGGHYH
The conditions noted are these: protein: recombinant; tags: N-terminal GST; dsDNA, one strand shown. In a few lines:
(§1)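 Yeast served to express human transcription factors as GST fusions, which were then captured on glutathione beads and labelled with DNA barcodes. Pooled with a tag-only sample, they were incubated with 200 nmole of a 16-mer random double-stranded DNA library for 30 min at room temperature in Tris/NaCl/DTT/glycerol buffer, washed, crosslinked with 0.1% formaldehyde, ligated by proximity, amplified by PCR and sequenced. Dividing each hexamer's read frequency for a factor by its frequency for the tag-only sample gives the binding signal.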

Another assay deals with ETV5 (Homo sapiens, UniProt P41161 1-510). Conditions: protein: recombinant; tags: N-terminal GST; dsDNA, one strand shown. In short, it runs like this: as §1
ETV5, sequence (P41161 whole entry): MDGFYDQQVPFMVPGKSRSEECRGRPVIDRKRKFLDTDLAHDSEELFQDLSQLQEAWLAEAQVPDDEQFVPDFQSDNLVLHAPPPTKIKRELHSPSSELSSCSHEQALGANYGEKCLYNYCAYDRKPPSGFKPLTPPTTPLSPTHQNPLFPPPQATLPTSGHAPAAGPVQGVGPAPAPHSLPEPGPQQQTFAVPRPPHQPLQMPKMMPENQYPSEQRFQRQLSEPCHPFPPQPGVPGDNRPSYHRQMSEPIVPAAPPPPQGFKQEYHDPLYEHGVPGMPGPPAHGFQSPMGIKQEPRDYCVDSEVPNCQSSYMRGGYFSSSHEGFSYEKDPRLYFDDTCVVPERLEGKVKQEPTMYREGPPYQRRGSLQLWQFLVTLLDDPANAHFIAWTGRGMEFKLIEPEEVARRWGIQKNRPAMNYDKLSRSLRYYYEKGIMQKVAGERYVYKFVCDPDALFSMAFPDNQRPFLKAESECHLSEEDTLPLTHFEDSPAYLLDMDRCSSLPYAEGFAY
For the next assay, the target named is HSF1 (Homo sapiens, UniProt Q00613 1-529). Conditions: protein: recombinant; tags: N-terminal GST; chain copies: 3; dsDNA, one strand shown. In a few lines:
as §1

The target in another assay is T2, SPIC (Homo sapiens, UniProt Q8N5J4 1-248).
T2 sequence: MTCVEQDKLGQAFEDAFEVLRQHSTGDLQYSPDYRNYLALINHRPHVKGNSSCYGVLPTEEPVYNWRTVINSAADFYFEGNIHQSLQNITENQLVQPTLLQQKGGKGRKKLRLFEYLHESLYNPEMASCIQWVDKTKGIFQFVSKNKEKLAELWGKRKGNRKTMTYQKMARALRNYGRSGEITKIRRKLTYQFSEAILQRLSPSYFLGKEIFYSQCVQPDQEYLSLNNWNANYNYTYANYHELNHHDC
Conditions: protein: recombinant; tags: N-terminal GST; dsDNA, one strand shown. In short, it runs like this:
as §1

The next assay addresses ELF4 (Homo sapiens, UniProt Q99607 1-663). The conditions noted are these: protein: recombinant; tags: N-terminal GST; dsDNA, one strand shown. In a few lines:
as §1

The target in the next assay is T3, ELK4 (Homo sapiens, UniProt P28324-2 1-405).
T3 sequence: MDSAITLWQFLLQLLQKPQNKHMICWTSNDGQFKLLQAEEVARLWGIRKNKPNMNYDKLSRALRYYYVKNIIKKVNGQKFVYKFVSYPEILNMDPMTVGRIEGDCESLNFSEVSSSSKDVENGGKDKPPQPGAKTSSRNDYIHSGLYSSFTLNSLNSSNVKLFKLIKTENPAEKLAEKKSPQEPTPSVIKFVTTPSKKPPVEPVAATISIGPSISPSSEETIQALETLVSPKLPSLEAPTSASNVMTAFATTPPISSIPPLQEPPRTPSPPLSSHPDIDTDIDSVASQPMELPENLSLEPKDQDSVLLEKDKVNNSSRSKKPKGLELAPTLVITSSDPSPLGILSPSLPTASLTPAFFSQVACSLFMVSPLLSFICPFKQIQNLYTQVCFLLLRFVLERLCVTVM
The conditions noted are these: protein: recombinant; tags: N-terminal GST; dsDNA, one strand shown. In short, it runs like this: as §1

The next assay concerns the target T4, ETV2 (Homo sapiens, UniProt O00321 1-342).
T4 sequence: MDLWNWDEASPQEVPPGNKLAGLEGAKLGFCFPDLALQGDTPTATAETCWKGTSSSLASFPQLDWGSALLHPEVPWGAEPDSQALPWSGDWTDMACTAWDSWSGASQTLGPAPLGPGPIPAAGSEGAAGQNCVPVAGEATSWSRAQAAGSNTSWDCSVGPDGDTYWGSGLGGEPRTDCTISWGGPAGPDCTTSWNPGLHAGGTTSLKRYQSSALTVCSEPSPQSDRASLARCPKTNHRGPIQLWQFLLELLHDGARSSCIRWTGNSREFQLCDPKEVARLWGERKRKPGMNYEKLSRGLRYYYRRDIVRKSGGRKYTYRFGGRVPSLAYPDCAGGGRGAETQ
The conditions noted are these: protein: recombinant; tags: N-terminal GST; dsDNA, one strand shown. In short, it runs like this: as §1

In a further assay the target is T5, ELF3 (Homo sapiens, UniProt P78545 1-371).
T5 sequence: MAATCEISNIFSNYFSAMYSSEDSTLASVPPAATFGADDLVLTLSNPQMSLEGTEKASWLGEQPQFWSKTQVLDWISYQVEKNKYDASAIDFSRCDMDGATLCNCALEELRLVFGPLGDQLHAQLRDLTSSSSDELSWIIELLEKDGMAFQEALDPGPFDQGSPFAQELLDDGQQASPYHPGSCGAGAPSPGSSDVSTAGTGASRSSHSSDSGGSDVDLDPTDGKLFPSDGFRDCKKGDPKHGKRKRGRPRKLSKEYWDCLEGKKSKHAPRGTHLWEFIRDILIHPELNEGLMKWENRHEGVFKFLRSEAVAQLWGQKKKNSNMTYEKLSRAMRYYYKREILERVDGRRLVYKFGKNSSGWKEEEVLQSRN
The conditions noted are these: protein: recombinant; tags: N-terminal GST; dsDNA, one strand shown. In short, it runs like this: as §1

For the next assay, the target named is CRX (Homo sapiens, UniProt O43186 1-299). The conditions noted are these: protein: recombinant; tags: N-terminal GST; dsDNA, one strand shown. In short, it runs like this: as §1
CRX, sequence (O43186 whole entry): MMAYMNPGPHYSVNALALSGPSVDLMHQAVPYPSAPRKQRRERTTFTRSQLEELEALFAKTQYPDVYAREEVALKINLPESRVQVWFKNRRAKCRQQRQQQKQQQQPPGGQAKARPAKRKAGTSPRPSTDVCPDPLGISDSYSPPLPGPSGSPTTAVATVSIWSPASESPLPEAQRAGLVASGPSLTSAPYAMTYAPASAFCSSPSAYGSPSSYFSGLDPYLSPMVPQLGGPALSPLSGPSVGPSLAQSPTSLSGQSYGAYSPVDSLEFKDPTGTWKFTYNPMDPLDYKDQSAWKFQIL
For a further assay, the target named is ETV1 (Homo sapiens, UniProt P50549 1-477). Conditions: protein: recombinant; tags: N-terminal GST; dsDNA, one strand shown. In short, it runs like this: as §1
ETV1, sequence (P50549 whole entry): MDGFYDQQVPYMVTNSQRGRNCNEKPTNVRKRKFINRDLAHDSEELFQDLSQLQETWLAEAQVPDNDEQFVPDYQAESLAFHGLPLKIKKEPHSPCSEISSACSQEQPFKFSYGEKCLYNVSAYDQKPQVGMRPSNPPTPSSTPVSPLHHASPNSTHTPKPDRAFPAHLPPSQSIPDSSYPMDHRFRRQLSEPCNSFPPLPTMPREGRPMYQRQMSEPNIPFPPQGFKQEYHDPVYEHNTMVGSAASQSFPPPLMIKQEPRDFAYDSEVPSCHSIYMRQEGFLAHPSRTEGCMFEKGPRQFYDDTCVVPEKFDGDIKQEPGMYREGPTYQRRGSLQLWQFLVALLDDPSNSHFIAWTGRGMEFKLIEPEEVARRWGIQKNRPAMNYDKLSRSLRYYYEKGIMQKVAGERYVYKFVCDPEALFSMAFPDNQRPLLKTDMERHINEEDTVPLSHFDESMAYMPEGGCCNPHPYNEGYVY

HSF1, sequence (Q00613 whole entry): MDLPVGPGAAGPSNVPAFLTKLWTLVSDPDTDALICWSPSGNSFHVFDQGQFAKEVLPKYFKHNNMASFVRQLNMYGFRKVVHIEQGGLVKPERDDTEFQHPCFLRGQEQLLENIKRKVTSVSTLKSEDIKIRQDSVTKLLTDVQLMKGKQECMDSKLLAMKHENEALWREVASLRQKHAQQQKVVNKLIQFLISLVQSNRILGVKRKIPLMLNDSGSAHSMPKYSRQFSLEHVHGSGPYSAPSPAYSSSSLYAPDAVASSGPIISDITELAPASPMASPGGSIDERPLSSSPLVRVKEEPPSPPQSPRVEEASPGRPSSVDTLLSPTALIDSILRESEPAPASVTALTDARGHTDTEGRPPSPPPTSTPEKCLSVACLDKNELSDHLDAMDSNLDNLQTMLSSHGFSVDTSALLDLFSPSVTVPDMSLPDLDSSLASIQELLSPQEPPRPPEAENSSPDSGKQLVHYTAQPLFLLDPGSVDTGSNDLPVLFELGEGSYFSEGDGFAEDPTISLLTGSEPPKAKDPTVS
ELF4, sequence (Q99607 whole entry): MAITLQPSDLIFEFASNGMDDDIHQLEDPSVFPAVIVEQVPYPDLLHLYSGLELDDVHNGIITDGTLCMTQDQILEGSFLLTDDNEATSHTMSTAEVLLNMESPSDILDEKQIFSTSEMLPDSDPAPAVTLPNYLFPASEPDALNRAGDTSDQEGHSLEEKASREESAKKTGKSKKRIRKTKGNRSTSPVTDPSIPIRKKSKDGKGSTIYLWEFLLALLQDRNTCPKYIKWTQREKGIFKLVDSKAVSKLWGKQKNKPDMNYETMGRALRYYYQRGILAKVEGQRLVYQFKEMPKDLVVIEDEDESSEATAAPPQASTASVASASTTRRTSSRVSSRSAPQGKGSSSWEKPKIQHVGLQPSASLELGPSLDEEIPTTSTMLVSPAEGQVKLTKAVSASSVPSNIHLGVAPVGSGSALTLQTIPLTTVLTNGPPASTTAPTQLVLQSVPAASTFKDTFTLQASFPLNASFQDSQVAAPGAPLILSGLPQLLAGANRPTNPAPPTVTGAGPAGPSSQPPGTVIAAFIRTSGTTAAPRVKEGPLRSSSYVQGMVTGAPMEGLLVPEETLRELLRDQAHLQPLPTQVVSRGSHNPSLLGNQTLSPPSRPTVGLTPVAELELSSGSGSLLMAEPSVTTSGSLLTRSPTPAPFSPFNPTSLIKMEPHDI

As to CACTTC, the binding signal in the assay with FEV is 5.06 fold enrichment (6-mer frequency, TF over GST control); with ETV5 it was 3.62 fold enrichment (6-mer frequency, TF over GST control); in the assay with HSF1 it was 1.3 fold enrichment (6-mer frequency, TF over GST control); with SPIC, 3.53 fold enrichment (6-mer frequency, TF over GST control); in the assay with ELF4, 3.48 fold enrichment (6-mer frequency, TF over GST control); with ELK4, 3.01 fold enrichment (6-mer frequency, TF over GST control). Moreover, the binding signal in the assay with ETV2 is 3.4 fold enrichment (6-mer frequency, TF over GST control); with ELF3, 3.05 fold enrichment (6-mer frequency, TF over GST control); with CRX it was 1.07 fold enrichment (6-mer frequency, TF over GST control); with ETV1 it was 3.73 fold enrichment (6-mer frequency, TF over GST control).

As to TAATCC, the binding signal in the assay with FEV is 1.24 fold enrichment (6-mer frequency, TF over GST control); with ETV5, 1.3 fold enrichment (6-mer frequency, TF over GST control); with HSF1, 4.27 fold enrichment (6-mer frequency, TF over GST control); with SPIC, 1.14 fold enrichment (6-mer frequency, TF over GST control); with ELF4, 1.23 fold enrichment (6-mer frequency, TF over GST control); with ELK4, 1.23 fold enrichment (6-mer frequency, TF over GST control). The binding signal is 1.2 fold enrichment (6-mer frequency, TF over GST control) with ETV2; 1.22 fold enrichment (6-mer frequency, TF over GST control) with ELF3; 7.84 fold enrichment (6-mer frequency, TF over GST control) with CRX; 1.26 fold enrichment (6-mer frequency, TF over GST control) with ETV1.

As to TTAAGT, the binding signal with FEV was 1.11 fold enrichment (6-mer frequency, TF over GST control); with ETV5, 1.15 fold enrichment (6-mer frequency, TF over GST control); with HSF1, 2 fold enrichment (6-mer frequency, TF over GST control); with SPIC, 1.25 fold enrichment (6-mer frequency, TF over GST control); with ELF4, 1.16 fold enrichment (6-mer frequency, TF over GST control); with ELK4 it was 1.03 fold enrichment (6-mer frequency, TF over GST control). Also, the binding signal with ETV2 was 1.14 fold enrichment (6-mer frequency, TF over GST control); with ELF3 it was 1.26 fold enrichment (6-mer frequency, TF over GST control); in the assay with CRX, 3.27 fold enrichment (6-mer frequency, TF over GST control); with ETV1 it was 1.16 fold enrichment (6-mer frequency, TF over GST control).

For TTACTG, the binding signal with FEV was 1.04 fold enrichment (6-mer frequency, TF over GST control); in the assay with ETV5, 1.15 fold enrichment (6-mer frequency, TF over GST control); in the assay with HSF1, 1.52 fold enrichment (6-mer frequency, TF over GST control); in the assay with SPIC, 1.18 fold enrichment (6-mer frequency, TF over GST control); with ELF4 it was 1.11 fold enrichment (6-mer frequency, TF over GST control); with ELK4 it was 1.16 fold enrichment (6-mer frequency, TF over GST control). Further, the binding signal was 1.12 fold enrichment (6-mer frequency, TF over GST control) with ETV2; 1.21 fold enrichment (6-mer frequency, TF over GST control) with ELF3; 1.84 fold enrichment (6-mer frequency, TF over GST control) with CRX; 1.01 fold enrichment (6-mer frequency, TF over GST control) with ETV1.

Take TCTATG: the binding signal with FEV was 1.06 fold enrichment (6-mer frequency, TF over GST control); with ETV5, 1.1 fold enrichment (6-mer frequency, TF over GST control); with HSF1, 1.16 fold enrichment (6-mer frequency, TF over GST control); in the assay with SPIC, 1.11 fold enrichment (6-mer frequency, TF over GST control); with ELF4, 1.14 fold enrichment (6-mer frequency, TF over GST control); with ELK4 it was 1.16 fold enrichment (6-mer frequency, TF over GST control). Further, the binding signal with ETV2 was 1.25 fold enrichment (6-mer frequency, TF over GST control); in the assay with ELF3, 1.1 fold enrichment (6-mer frequency, TF over GST control); with CRX, 1.11 fold enrichment (6-mer frequency, TF over GST control); with ETV1, 1.1 fold enrichment (6-mer frequency, TF over GST control).

On to TCTTTT, for which the binding signal is 1.44 fold enrichment (6-mer frequency, TF over GST control) with FEV; 1.4 fold enrichment (6-mer frequency, TF over GST control) with ETV5; 1.66 fold enrichment (6-mer frequency, TF over GST control) in the assay with HSF1; 1.55 fold enrichment (6-mer frequency, TF over GST control) with SPIC; 1.54 fold enrichment (6-mer frequency, TF over GST control) with ELF4; 1.22 fold enrichment (6-mer frequency, TF over GST control) in the assay with ELK4. The binding signal in the assay with ETV2 was 1.42 fold enrichment (6-mer frequency, TF over GST control); with ELF3, 1.41 fold enrichment (6-mer frequency, TF over GST control); with CRX, 1.59 fold enrichment (6-mer frequency, TF over GST control); with ETV1, 1.47 fold enrichment (6-mer frequency, TF over GST control).

Take CTCAGC: the binding signal is 1.3 fold enrichment (6-mer frequency, TF over GST control) with FEV; 1.11 fold enrichment (6-mer frequency, TF over GST control) with ETV5; 1.1 fold enrichment (6-mer frequency, TF over GST control) with HSF1; 1.16 fold enrichment (6-mer frequency, TF over GST control) with SPIC; 1.27 fold enrichment (6-mer frequency, TF over GST control) with ELF4; 1.24 fold enrichment (6-mer frequency, TF over GST control) with ELK4. Besides, the binding signal was 1.31 fold enrichment (6-mer frequency, TF over GST control) with ETV2; 1.2 fold enrichment (6-mer frequency, TF over GST control) with ELF3; 1.31 fold enrichment (6-mer frequency, TF over GST control) with CRX; 1.28 fold enrichment (6-mer frequency, TF over GST control) in the assay with ETV1.
